Screen size: about 5,700 compounds; about 85 (1%) were called active. No stated cut-off is given here; in the data, active means p53-positive nuclei above about 36% (passing the limit was not always enough); inactive means the rest. This excerpt belongs to a sample that is enriched for actives.
Legend:
[1] = nuclear p53 accumulation, HPV+ cells – imaging, p53-positive nuclei imaging, 24 h, 48 h (AID 1508601); conditions: 24/48 h
[2] = target: Cellular tumor antigen p53 (Homo sapiens) (UniProt P04637); assay: as above; conditions: 24/48 h, stronger effect = higher value
Cellular tumor antigen p53 (Homo sapiens), sequence (P04637 whole entry, looked up): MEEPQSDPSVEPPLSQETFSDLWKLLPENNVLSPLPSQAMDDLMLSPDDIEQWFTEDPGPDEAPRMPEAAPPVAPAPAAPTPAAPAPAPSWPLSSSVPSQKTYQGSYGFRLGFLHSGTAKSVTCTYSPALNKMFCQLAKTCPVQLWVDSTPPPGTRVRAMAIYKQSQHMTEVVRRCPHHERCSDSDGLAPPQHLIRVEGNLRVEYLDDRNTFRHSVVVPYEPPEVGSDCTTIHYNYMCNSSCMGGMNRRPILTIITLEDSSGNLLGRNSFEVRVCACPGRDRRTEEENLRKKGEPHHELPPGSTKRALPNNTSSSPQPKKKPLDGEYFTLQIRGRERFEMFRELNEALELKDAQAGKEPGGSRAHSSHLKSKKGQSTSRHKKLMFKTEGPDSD

[3] = measured here: cell number at 24 h, concentration not given here
[4] = measured here: cell number at 48 h, concentration not given here
[5] = measured here: p53 positive nuclei at 24 h, concentration not given here
[6] = measured here: cell number at 24 h, Library stock concentration: 80 uM
[7] = measured here: cell number at 24 h, Library stock concentration: 400 uM
[8] = measured here: cell number at 24 h, Library stock concentration: 2 mM
[9] = measured here: cell number at 24 h, Library stock concentration: 10 mM
[10] = measured here: cell number at 48 h, Library stock concentration: 80 uM
[11] = measured here: cell number at 48 h, Library stock concentration: 400 uM
[12] = measured here: cell number at 48 h, Library stock concentration: 2 mM
[13] = measured here: cell number at 48 h, Library stock concentration: 10 mM
[14] = Library stock concentration: 80 uM
[15] = Library stock concentration: 400 uM
[16] = Library stock concentration: 2 mM
[17] = Library stock concentration: 10 mM
[18] = measured here: p53 positive nuclei at 24 h, Library stock concentration: 80 uM
[19] = measured here: p53 positive nuclei at 24 h, Library stock concentration: 400 uM
[20] = measured here: p53 positive nuclei at 24 h, Library stock concentration: 2 mM
[21] = measured here: p53 positive nuclei at 24 h, Library stock concentration: 10 mM
[22] = measured here: cell number at 24 h, Library stock concentration: 3.33 mM
[23] = measured here: cell number at 48 h, Library stock concentration: 3.33 mM
[24] = Library stock concentration: 3.33 mM
[25] = measured here: p53 positive nuclei at 24 h, Library stock concentration: 3.33 mM

Question: For CCCCCCCCNC(=O)Cc1c(C)n(C(=O)c2ccc(Cl)cc2)c2ccc(OC)cc12, which nuclei count, normalised [1, 3] is on record?
Answer: 104%

Question: And the nuclei count, normalised [1, 4]?
Answer: 112%

Question: What about the p53-positive nuclei, normalised ([2]; concentration not given here) of the same molecule?
Answer: 0.0988% (inactive)

Question: And the p53-positive nuclei, normalised [2, 5]?
Answer: -0.0319%

Question: For O=C1CCCc2occ(C(=O)N3CCc4[nH]nc(C5CCC5)c4C3)c21, which nuclei count, normalised [1, 3] is on record?
Answer: 110%

Question: And the nuclei count, normalised [1, 4]?
Answer: 114%

Question: And the p53-positive nuclei, normalised ([2]; concentration not given here)?
Answer: -0.00738% (inactive)

Question: And the p53-positive nuclei, normalised [2, 5]?
Answer: -0.086%

Question: With OCCCNc1cc(-c2ccnc(Nc3cccc(Cl)c3)n2)ccn1 as the molecule, how does the nuclei count, normalised [1, 6] read?
Answer: 46%

Question: And the nuclei count, normalised [1, 7]?
Answer: 37.5%

Question: And the nuclei count, normalised [1, 8]?
Answer: 37%

Question: And the nuclei count, normalised [1, 9]?
Answer: 36.9%

Question: What about the nuclei count, normalised [1, 10] of the same molecule?
Answer: 28.8%

Question: What about the nuclei count, normalised [1, 11] of the same molecule?
Answer: 20.8%

Question: And the nuclei count, normalised [1, 12]?
Answer: 22.2%

Question: What about the nuclei count, normalised [1, 13] of the same molecule?
Answer: 23.8%

Question: And the p53-positive nuclei, normalised [2, 14]?
Answer: 75.9% (active)

Question: What about the p53-positive nuclei, normalised [2, 15] of the same molecule?
Answer: 41.8% (inactive)

Question: What about the p53-positive nuclei, normalised [2, 16] of the same molecule?
Answer: 16.5% (inactive)

Question: And the p53-positive nuclei, normalised [2, 17]?
Answer: 8.11% (inactive)

Question: What about the p53-positive nuclei, normalised [2, 18] of the same molecule?
Answer: 23.9%

Question: And the p53-positive nuclei, normalised [2, 19]?
Answer: 2.63%

Question: And the p53-positive nuclei, normalised [2, 20]?
Answer: 2.24%

Question: And the p53-positive nuclei, normalised [2, 21]?
Answer: 1.34%

Question: With OCCCCCNc1nccc(-c2cnn(-c3ccc(F)cc3)c2)n1 as the molecule, how does the nuclei count, normalised [1, 3] read?
Answer: 103%

Question: And the nuclei count, normalised [1, 4]?
Answer: 103%

Question: And the p53-positive nuclei, normalised ([2]; concentration not given here)?
Answer: -0.0141% (inactive)

Question: What about the p53-positive nuclei, normalised [2, 5] of the same molecule?
Answer: 0.508%

Question: With OCCCCCNc1nccc(-c2cnn(-c3ccccc3F)c2)n1 as the molecule, how does the nuclei count, normalised [1, 3] read?
Answer: 112%

Question: What about the nuclei count, normalised [1, 4] of the same molecule?
Answer: 73.8%

Question: And the p53-positive nuclei, normalised ([2]; concentration not given here)?
Answer: 0.562% (inactive)

Question: And the p53-positive nuclei, normalised [2, 5]?
Answer: -0.0884%

Question: For NC(=Nc1ccc(F)cc1)NO, which nuclei count, normalised [1, 3] is on record?
Answer: 101%

Question: What about the nuclei count, normalised [1, 4] of the same molecule?
Answer: 95.3%

Question: And the p53-positive nuclei, normalised ([2]; concentration not given here)?
Answer: 0.0683% (inactive)

Question: And the p53-positive nuclei, normalised [2, 5]?
Answer: -0.0286%

Question: For O=C(C=Cn1cnc(-c2cc(C(F)(F)F)cc(C(F)(F)F)c2)n1)N1CC(F)(F)C1, which nuclei count, normalised [1, 22] is on record?
Answer: 66.2%

Question: And the nuclei count, normalised [1, 23]?
Answer: 53%

Question: And the p53-positive nuclei, normalised [2, 24]?
Answer: 0.0748% (inactive)

Question: What about the p53-positive nuclei, normalised [2, 25] of the same molecule?
Answer: -0.238%

Question: For O=C(O)CCC/C=C\C[C@H]1C(=O)C[C@@H](O)[C@@H]1/C=C/[C@@H](O)CCc1ccccc1, which nuclei count, normalised [1, 3] is on record?
Answer: 102%

Question: What about the nuclei count, normalised [1, 4] of the same molecule?
Answer: 107%

Question: What about the p53-positive nuclei, normalised ([2]; concentration not given here) of the same molecule?
Answer: 0.0806% (inactive)

Question: And the p53-positive nuclei, normalised [2, 5]?
Answer: 0.0378%

Question: With Cc1nn(C)cc1-c1ccnc(N2CCCC(c3nc4c(C)cccc4[nH]3)C2)n1 (stereo not drawn) as the molecule, how does the nuclei count, normalised [1, 3] read?
Answer: 103%

Question: What about the nuclei count, normalised [1, 4] of the same molecule?
Answer: 106%

Question: What about the p53-positive nuclei, normalised ([2]; concentration not given here) of the same molecule?
Answer: -0.267% (inactive)

Question: What about the p53-positive nuclei, normalised [2, 5] of the same molecule?
Answer: -0.151%

Question: Which results are given for CC1(C)S[C@@H]2C(NC(=O)C(C(=O)O)c3ccccc3)C(=O)N2C1C(=O)O (stereo partly drawn)?
Answer: nuclei count, normalised [1, 22]: 119%; nuclei count, normalised [1, 23]: 111%; p53-positive nuclei, normalised [2, 24]: -0.208% (inactive); p53-positive nuclei, normalised [2, 25]: -0.327%

Question: For COc1cc(OC)c2c(=O)[nH]c(-c3cc(C)c(OCCO)c(C)c3)nc2c1, which nuclei count, normalised ([1]; measured here: cell number at 24 h, Library stock concentration: 46 uM) is on record?
Answer: 114%

Question: What about the nuclei count, normalised ([1]; measured here: cell number at 24 h, Library stock concentration: 278 uM) of the same molecule?
Answer: 107%

Question: What about the nuclei count, normalised ([1]; measured here: cell number at 24 h, Library stock concentration: 1.67 mM) of the same molecule?
Answer: 118%

Question: And the nuclei count, normalised [1, 22]?
Answer: 108%

Question: What about the nuclei count, normalised [1, 9] of the same molecule?
Answer: 109%

Question: What about the nuclei count, normalised ([1]; measured here: cell number at 48 h, Library stock concentration: 46 uM) of the same molecule?
Answer: 111%

Question: And the nuclei count, normalised ([1]; measured here: cell number at 48 h, Library stock concentration: 278 uM)?
Answer: 108%

Question: What about the nuclei count, normalised ([1]; measured here: cell number at 48 h, Library stock concentration: 1.67 mM) of the same molecule?
Answer: 107%

Question: And the nuclei count, normalised [1, 23]?
Answer: 103%

Question: What about the nuclei count, normalised [1, 13] of the same molecule?
Answer: 108%

Question: What about the p53-positive nuclei, normalised ([2]; Library stock concentration: 46 uM) of the same molecule?
Answer: 0.0206% (inactive)

Question: And the p53-positive nuclei, normalised ([2]; Library stock concentration: 278 uM)?
Answer: 0.323% (inactive)

Question: What about the p53-positive nuclei, normalised ([2]; Library stock concentration: 1.67 mM) of the same molecule?
Answer: 0.07% (inactive)

Question: What about the p53-positive nuclei, normalised [2, 24] of the same molecule?
Answer: 0.152% (inactive)

Question: What about the p53-positive nuclei, normalised [2, 17] of the same molecule?
Answer: -0.223% (inactive)

Question: And the p53-positive nuclei, normalised ([2]; measured here: p53 positive nuclei at 24 h, Library stock concentration: 46 uM)?
Answer: -0.102%

Question: What about the p53-positive nuclei, normalised ([2]; measured here: p53 positive nuclei at 24 h, Library stock concentration: 278 uM) of the same molecule?
Answer: 0.166%

Question: And the p53-positive nuclei, normalised ([2]; measured here: p53 positive nuclei at 24 h, Library stock concentration: 1.67 mM)?
Answer: -0.00477%

Question: And the p53-positive nuclei, normalised [2, 25]?
Answer: 0.0179%

Question: What about the p53-positive nuclei, normalised [2, 21] of the same molecule?
Answer: -0.153%

Question: Which nuclei count, normalised [1, 6] does the source give for CC(C)c1nn(-c2c(Cl)cccc2Cl)c2nc(Cc3ccc(OCCO)cc3)[nH]c(=O)c12 here?
Answer: 64.8%

Question: And the nuclei count, normalised [1, 7]?
Answer: 36%

Question: And the nuclei count, normalised [1, 8]?
Answer: 26.2%

Question: And the nuclei count, normalised [1, 9]?
Answer: 26.4%

Question: And the nuclei count, normalised [1, 10]?
Answer: 50.6%

Question: And the nuclei count, normalised [1, 11]?
Answer: 25.1%

Question: And the nuclei count, normalised [1, 12]?
Answer: 17.9%

Question: What about the nuclei count, normalised [1, 13] of the same molecule?
Answer: 18.4%

Question: And the p53-positive nuclei, normalised [2, 14]?
Answer: 27.9% (inactive)

Question: And the p53-positive nuclei, normalised [2, 15]?
Answer: 67% (active)

Question: What about the p53-positive nuclei, normalised [2, 16] of the same molecule?
Answer: 32.9% (inactive)

Question: What about the p53-positive nuclei, normalised [2, 17] of the same molecule?
Answer: 34.7% (inactive)

Question: What about the p53-positive nuclei, normalised [2, 18] of the same molecule?
Answer: 18.6%

Question: What about the p53-positive nuclei, normalised [2, 19] of the same molecule?
Answer: 19.1%

Question: What about the p53-positive nuclei, normalised [2, 20] of the same molecule?
Answer: 6.59%

Question: And the p53-positive nuclei, normalised [2, 21]?
Answer: 4.85%

Reference: PubChem BioAssay AID1508601 (ICCB-Longwood Screening Facility, Harvard Medical School, 2020)
